According to PubChem BioAssay AID1159580 (chemical genetic matrix, 2015):
Values joined by “and” are separate entries in the source; they are usually repeats but may differ in a detail not shown here. Equal values may be shown once. Screen size: about 5,500 compounds; about 2,000 (36%) were called active. Not shown: some 18% with an inconclusive outcome. Cut-off read from the data, not from the text of the source: active = normalized growth mostly below about 0.91 (no sharp cut-off); inconclusive = no clear call, values can overlap the other calls; inactive = mostly above about 0.92. The list shows a part of the results.

Test: chemical genetic growth profiling, strain panel (AID 1159580);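 note: tested at 20 µM; growth read once vehicle control cultures reached saturation at 30 °C; 1 = growth at the plate median or of vehicle wells; lower values mean less growth of the strain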
Settings: S. cerevisiae deletion strains, growth OD

Measured: normalized growth

C=C1C2CC[C@@]3(C)[C@H](c4ccoc4)OC(=O)C[C@]13O[C@H]1CC(O)C(C)(C)C(CC(=O)OC)[C@@]21C (stereo not given in full)
inactive: locus YAL021C, strain ccr4, stronger effect = lower value 0.962 | locus YAL026C, strain drs2, stronger effect = lower value 0.934 | locus YAL030W, strain snc1, stronger effect = lower value 0.949 | locus YBL061C, strain skt5, stronger effect = lower value 0.984 | locus YBR009C, strain hhf1, stronger effect = lower value 0.972 | locus YBR021W, strain FUR4, stronger effect = lower value 0.991 | locus YBR023C, strain chs3, stronger effect = lower value 0.981 | locus YBR171W, strain sec66, stronger effect = lower value 0.98 | locus YBR229C, strain ROT2, stronger effect = lower value 0.995 | locus YBR231C, strain swc5, stronger effect = lower value 0.974 | locus YBR279W, strain paf1, stronger effect = lower value 0.978 | locus YCL011C, strain gbp2, stronger effect = lower value 0.984 | locus YCL016C, strain dcc1, stronger effect = lower value 0.983 | locus YCL029C, strain bik1, stronger effect = lower value 1.01 | locus YCL061C, strain MRC1, stronger effect = lower value 0.989 | locus YCL069W, strain vba3, stronger effect = lower value 0.979 | locus YCR088W, strain abp1, stronger effect = lower value 0.977 | locus YDL005C, strain med2, stronger effect = lower value 0.952 | locus YDL035C, strain GPR1, stronger effect = lower value 0.999 | locus YDL040C, strain nat1, stronger effect = lower value 0.982 | locus YDL074C, strain BRE1, stronger effect = lower value 0.999 | locus YDL101C, strain DUN1, stronger effect = lower value 0.999 | locus YDL185W, strain tfp1, stronger effect = lower value 1.02 | locus YDL192W, strain arf1, stronger effect = lower value 1.01 | locus YDR001C, strain nth1, stronger effect = lower value 0.962 | locus YDR069C, strain doa4, stronger effect = lower value 0.957 | locus YDR101C, strain arx1, stronger effect = lower value 1.01 | locus YDR137W, strain rgp1, stronger effect = lower value 0.938 | locus YDR150W, strain NUM1, stronger effect = lower value 0.98 | locus YDR159W, strain sac3, stronger effect = lower value 0.936 | locus YDR162C, strain NBP2, stronger effect = lower value 1.01 | locus YDR195W, strain ref2 0.937 | locus YDR297W, strain sur2, stronger effect = lower value 0.965 | locus YDR318W, strain mcm21, stronger effect = lower value 1.02 | locus YDR334W, strain swr1, stronger effect = lower value 0.966 | locus YDR335W, strain msn5, stronger effect = lower value 0.967 | locus YDR388W, stronger effect = lower value 1 | locus YDR392W, strain spt3, stronger effect = lower value 0.97 | locus YDR502C, strain sam2, stronger effect = lower value 1 | locus YEL003W, strain gim4, stronger effect = lower value 0.975 | locus YEL037C, strain rad23, stronger effect = lower value 0.976 | locus YEL061C, strain CIN8 (second series), stronger effect = lower value 0.966 | locus YEL061C, strain CIN8, stronger effect = lower value 1.05 | locus YER015W, strain faa2, stronger effect = lower value 0.985 | locus YER016W, strain bim1, stronger effect = lower value 0.967 | locus YER110C, stronger effect = lower value 1.02 | locus YER111C, strain swi4, stronger effect = lower value 0.988 | locus YER155C, strain BEM2 (second series), stronger effect = lower value 0.955 | locus YER155C, strain BEM2, stronger effect = lower value 1 | locus YER167W, strain BCK2, stronger effect = lower value 1 | locus YFR010W, strain ubp6, stronger effect = lower value 0.965 | locus YGL078C, strain dbp3, stronger effect = lower value 1.02 | locus YGL086W, strain mad1, stronger effect = lower value 1.02 | locus YGL167C, strain pmr1, stronger effect = lower value 0.963 | locus YGL173C, strain kem1, stronger effect = lower value 0.961 | locus YGL227W, strain vid30, stronger effect = lower value 0.986 | locus YGL240W, strain doc1, stronger effect = lower value 0.97 | locus YGL248W, strain PDE1, stronger effect = lower value 1.01 | locus YGL253W, strain hxk2, stronger effect = lower value 0.972 | locus YGR135W, strain pre9, stronger effect = lower value 1.01 | locus YGR252W, strain gcn5, stronger effect = lower value 1.02 | locus YHR013C, strain ard1, stronger effect = lower value 0.939 | locus YHR027C, strain rpn1, stronger effect = lower value 0.967 | locus YHR030C, strain SLT2, stronger effect = lower value 1.01 and 0.963 | locus YHR079C, strain IRE1 (second series), stronger effect = lower value 1.01 | locus YHR079C, strain IRE1, stronger effect = lower value 0.973 | locus YHR094C, strain hxt1, stronger effect = lower value 1.01 | locus YHR129C, strain ARP1, stronger effect = lower value 1 | locus YHR142W, strain chs7, stronger effect = lower value 0.986 | locus YHR200W, strain rpn10, stronger effect = lower value 0.993 | locus YIL066C, strain RNR3, stronger effect = lower value 0.997 | locus YIL073C, strain SPO22, stronger effect = lower value 1.06 | locus YIL125W, strain kgd1, stronger effect = lower value 1.01 | locus YIR030C, strain dcg1, stronger effect = lower value 1.01 | locus YJL092W, strain hpr5, stronger effect = lower value 0.975 | locus YJL095W, strain BCK1 (second series), stronger effect = lower value 0.956 | locus YJL095W, strain BCK1, stronger effect = lower value 1.01 and 0.974 | locus YJL115W, strain asf1, stronger effect = lower value 0.937 | locus YJL129C, strain trk1, stronger effect = lower value 0.963 | locus YJL134W, strain LCB3, stronger effect = lower value 1.01 | locus YJL154C, strain vps35, stronger effect = lower value 0.973 | locus YJL164C, strain tpk1, stronger effect = lower value 0.972 | locus YJL166W, strain qcr8, stronger effect = lower value 0.97 | locus YJL168C, strain set2, stronger effect = lower value 1.01 | locus YJL187C, strain SWE1 (second series), stronger effect = lower value 1
